Measured values published in the supplement of paper PMC10849652.
About 7,900 targets were measured; listed, in parts, are those with a hit and a random draw of the rest. About 0.6% of all pairs of compound and target were hits.

compound: C1COCCN1CCN2C3=CC=CC=C3N=C2NC(=O)C4=CC(=CC=C4)[N+](=O)[O-] [IRAK-1-4 Inhibitor I]; assay: log2 fold change, soluble protein after heating vs DMSO (PISA); higher = thermal stabilisation; K562 cells, 10 uM, 30 min; active = over 0.2 and 3.5 SD of the protein, either way, in both replicates (recomputed)
Outline: (§1)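 Thermal stability values are relative to control samples and come from duplicates. They are expressed as log2 fold changes. For measurement, K562 cells (2×10^6 cells/mL) received 10 μM compound for 30 min, and aliquots were heated for 3 min over 48°C-58°C, pooled, and extracted at 4°C in PBS with 0.5% NP-40. Soluble protein, the supernatant after 21,000xg for 90 min, was quantified by TMTpro 16plex LC-MS/MS with equalised channel sums.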

Chain of UniProt Q9Y5K5 (Q9Y5K5 whole entry, looked up): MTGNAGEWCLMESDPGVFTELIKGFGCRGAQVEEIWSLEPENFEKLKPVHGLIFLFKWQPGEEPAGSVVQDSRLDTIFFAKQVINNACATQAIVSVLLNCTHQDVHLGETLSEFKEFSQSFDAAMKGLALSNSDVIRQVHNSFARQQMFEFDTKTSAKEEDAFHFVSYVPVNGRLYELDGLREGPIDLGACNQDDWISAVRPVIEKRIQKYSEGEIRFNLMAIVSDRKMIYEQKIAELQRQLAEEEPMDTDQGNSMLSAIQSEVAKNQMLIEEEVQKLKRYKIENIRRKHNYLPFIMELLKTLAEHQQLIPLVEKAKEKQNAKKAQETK
Chain of UniProt Q9H267 (Q9H267 whole entry, looked up): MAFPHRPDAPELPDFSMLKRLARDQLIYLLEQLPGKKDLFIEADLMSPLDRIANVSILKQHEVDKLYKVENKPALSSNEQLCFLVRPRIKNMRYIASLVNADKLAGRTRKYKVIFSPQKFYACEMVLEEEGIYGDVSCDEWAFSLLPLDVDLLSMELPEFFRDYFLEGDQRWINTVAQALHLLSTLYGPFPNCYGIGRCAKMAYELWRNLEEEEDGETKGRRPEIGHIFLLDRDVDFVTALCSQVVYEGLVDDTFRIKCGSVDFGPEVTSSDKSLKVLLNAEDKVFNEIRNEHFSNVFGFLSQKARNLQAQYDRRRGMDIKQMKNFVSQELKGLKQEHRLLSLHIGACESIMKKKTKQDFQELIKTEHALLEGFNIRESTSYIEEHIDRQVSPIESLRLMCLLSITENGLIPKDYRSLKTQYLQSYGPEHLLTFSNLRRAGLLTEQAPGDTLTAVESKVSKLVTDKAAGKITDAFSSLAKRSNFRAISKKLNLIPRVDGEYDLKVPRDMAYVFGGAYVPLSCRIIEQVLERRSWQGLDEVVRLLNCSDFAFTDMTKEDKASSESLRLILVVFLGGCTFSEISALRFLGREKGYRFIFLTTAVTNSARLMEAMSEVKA
Chain of UniProt Q14139 (Q14139 whole entry, looked up): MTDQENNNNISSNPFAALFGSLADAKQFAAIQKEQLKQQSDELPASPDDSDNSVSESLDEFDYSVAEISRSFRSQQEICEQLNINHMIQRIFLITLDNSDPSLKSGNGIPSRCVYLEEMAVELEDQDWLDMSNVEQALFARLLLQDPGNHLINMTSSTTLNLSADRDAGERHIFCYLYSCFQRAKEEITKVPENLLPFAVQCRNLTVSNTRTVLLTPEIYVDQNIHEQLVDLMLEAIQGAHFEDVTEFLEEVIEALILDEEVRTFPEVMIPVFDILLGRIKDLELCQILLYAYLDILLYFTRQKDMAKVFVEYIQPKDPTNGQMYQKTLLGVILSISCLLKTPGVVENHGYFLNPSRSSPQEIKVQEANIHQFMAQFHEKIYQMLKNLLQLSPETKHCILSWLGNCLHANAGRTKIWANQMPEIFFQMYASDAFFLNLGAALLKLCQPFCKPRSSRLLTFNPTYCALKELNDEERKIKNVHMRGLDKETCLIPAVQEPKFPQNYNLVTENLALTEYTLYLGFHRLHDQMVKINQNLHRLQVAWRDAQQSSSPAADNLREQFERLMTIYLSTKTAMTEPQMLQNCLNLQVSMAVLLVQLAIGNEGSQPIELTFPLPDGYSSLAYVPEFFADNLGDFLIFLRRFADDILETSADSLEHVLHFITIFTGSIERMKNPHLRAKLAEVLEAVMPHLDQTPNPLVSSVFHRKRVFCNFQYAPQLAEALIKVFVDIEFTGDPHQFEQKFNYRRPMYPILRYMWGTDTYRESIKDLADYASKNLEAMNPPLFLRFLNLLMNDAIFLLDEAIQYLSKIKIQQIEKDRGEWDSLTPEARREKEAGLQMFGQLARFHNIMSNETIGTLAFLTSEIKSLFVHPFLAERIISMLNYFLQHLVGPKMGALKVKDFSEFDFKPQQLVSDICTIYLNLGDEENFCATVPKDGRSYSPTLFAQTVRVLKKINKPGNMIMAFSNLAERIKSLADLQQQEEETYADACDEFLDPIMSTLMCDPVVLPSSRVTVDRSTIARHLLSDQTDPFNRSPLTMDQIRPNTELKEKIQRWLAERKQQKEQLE
Chain of UniProt Q9Y4E8 (Q9Y4E8 whole entry, looked up): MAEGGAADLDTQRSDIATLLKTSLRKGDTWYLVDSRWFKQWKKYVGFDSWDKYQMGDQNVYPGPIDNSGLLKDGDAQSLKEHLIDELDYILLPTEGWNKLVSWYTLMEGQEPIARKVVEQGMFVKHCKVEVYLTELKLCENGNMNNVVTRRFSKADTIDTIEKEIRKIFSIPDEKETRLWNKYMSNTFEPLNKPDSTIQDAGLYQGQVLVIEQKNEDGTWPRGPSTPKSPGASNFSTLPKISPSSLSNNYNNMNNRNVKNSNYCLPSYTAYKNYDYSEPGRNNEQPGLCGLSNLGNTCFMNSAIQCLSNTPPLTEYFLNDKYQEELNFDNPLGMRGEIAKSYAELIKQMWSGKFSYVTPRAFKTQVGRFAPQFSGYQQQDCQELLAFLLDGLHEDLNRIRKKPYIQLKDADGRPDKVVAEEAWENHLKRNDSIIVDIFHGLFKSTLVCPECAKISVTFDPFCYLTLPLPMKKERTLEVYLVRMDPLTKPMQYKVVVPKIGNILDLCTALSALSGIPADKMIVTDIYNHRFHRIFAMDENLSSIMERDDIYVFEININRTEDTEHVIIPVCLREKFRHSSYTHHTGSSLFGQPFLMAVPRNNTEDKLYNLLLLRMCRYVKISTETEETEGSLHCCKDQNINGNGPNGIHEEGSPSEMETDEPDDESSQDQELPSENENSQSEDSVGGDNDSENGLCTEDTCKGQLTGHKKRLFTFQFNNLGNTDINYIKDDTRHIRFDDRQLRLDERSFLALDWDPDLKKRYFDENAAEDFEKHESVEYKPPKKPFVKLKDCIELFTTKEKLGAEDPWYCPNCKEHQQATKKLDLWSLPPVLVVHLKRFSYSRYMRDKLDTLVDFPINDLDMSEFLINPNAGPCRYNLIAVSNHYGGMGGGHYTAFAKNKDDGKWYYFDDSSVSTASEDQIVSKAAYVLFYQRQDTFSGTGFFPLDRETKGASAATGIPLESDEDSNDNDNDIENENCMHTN
Chain of UniProt A6NIH7 (A6NIH7 whole entry, looked up): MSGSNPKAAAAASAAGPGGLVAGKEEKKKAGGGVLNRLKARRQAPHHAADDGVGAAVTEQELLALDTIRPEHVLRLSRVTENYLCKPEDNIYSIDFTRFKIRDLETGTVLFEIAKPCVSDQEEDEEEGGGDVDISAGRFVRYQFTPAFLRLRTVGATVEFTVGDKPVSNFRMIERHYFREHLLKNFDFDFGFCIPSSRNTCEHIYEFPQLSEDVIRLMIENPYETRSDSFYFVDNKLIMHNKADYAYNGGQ
Chain of UniProt Q9NUM4 (Q9NUM4 whole entry, looked up): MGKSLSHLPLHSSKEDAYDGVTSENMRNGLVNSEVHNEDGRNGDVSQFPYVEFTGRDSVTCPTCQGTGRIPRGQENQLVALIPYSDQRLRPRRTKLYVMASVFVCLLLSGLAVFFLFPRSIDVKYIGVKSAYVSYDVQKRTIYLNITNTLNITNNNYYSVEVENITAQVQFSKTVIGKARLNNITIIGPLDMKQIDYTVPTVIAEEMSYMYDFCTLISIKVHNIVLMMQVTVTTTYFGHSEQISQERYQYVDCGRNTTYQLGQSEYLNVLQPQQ
Chain of UniProt Q6PID6 (Q6PID6 whole entry, looked up): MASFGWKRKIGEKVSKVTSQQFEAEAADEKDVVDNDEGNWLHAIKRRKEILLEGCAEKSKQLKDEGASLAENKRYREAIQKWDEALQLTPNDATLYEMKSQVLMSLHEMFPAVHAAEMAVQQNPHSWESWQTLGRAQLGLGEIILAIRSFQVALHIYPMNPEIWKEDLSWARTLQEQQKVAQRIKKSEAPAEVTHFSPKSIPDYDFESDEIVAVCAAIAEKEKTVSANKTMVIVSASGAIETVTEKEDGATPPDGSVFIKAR
Chain of UniProt Q9UBK9 (Q9UBK9 whole entry, looked up): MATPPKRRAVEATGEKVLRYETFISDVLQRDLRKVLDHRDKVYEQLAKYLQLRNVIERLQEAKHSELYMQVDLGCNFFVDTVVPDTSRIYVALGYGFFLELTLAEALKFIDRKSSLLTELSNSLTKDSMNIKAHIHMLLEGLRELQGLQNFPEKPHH
Chain of UniProt Q92890 (Q92890 whole entry, looked up): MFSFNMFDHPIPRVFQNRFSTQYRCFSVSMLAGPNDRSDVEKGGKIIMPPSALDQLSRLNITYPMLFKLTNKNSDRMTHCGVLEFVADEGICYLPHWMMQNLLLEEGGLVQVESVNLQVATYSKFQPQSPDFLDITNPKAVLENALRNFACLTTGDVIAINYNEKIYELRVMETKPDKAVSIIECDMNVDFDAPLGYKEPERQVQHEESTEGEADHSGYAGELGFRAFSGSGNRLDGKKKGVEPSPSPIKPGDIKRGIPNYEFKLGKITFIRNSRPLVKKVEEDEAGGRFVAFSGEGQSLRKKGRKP
Chain of UniProt Q16881 (Q16881 whole entry, looked up): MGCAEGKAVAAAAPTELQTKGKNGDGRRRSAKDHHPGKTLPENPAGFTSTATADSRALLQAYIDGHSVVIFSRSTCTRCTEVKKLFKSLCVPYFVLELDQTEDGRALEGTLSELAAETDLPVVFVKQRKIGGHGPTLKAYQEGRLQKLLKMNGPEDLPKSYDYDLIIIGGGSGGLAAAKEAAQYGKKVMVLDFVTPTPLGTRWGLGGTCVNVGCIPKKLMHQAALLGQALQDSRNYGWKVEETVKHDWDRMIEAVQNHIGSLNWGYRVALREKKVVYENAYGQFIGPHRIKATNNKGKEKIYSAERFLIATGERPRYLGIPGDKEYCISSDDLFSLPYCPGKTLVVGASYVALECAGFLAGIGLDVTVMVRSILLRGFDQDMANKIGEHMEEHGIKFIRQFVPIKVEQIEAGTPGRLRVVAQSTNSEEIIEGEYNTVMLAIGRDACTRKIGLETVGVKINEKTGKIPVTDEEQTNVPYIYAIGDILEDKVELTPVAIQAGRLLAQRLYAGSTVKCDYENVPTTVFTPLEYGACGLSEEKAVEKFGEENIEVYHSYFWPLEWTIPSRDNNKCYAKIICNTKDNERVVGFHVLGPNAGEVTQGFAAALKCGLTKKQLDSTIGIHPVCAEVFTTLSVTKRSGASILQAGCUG

log2 fold change, inactive:
UXT isoform 2 (UniProt Q9UBK9) 0.103
TMEM128 (UniProt Q5BJH2) -0.046
VWA3B isoform 6 (UniProt Q502W6) 0.043
TMEM164 (UniProt Q5U3C3) 0.057
TXN2 (UniProt Q99757) 0.081
WDR37 isoform 2 (UniProt Q9Y2I8) 0.144
UBA52 (UniProt P62987) -0.098
U2AF1L5 (UniProt P0DN76) 0.042
TRIM44 (UniProt Q96DX7) 0.031
USP15 (UniProt Q9Y4E8) -0.028
UTP3 (UniProt Q9NQZ2) -0.053
TTC33 (UniProt Q6PID6) 0.059
WDR75 (UniProt Q8IWA0) -0.081
UFD1 isoform 1 (UniProt Q92890) 0.025
TXNL4B (UniProt Q9NX01) 0.132
TMEM189-UBE2V1 (UniProt I3L0A0) 0.048
WARS1 (UniProt G3V277) -0.005
UNC119B (UniProt A6NIH7) 0.113
TSEN2 (UniProt Q8NCE0) 0.073
UCHL5 isoform 3 (UniProt Q9Y5K5) -0.012
TMEM184C (UniProt Q9NVA4) 0.105
TMEM106B (UniProt Q9NUM4) 0.056
UBIAD1 (UniProt Q9Y5Z9) 0.012
UBE4A isoform 2 (UniProt Q14139) -0.114
UCHL5 (UniProt Q9Y5K5) -0.041
VPS33B (UniProt Q9H267) -0.049
VPS33A (UniProt Q96AX1) -0.017
VPS18 (UniProt Q9P253) -0.02
VKORC1 (UniProt Q9BQB6) -0.056
TNFRSF8 (UniProt P28908) 0.056
TXNRD1 (UniProt Q16881) 0.064
WDCP (UniProt Q9H6R7) -0.01
TSC2 (UniProt P49815) -0.045
TNPO3 (UniProt Q9Y5L0) -0.006
UBE3B (UniProt Q7Z3V4) -0.182
TMEM179B (UniProt Q7Z7N9) 0.04

compound: C=CC(=O)N1CCC[C@@H](n2nc(-c3ccc(Oc4ccccc4)cc3)c3c(N)ncnc32)C1 [ibrutinib]; assay: as above
Outline: as §1

log2 fold change, inactive:
UXT isoform 2 (UniProt Q9UBK9) -0.033
TMEM128 (UniProt Q5BJH2) -0.025
VWA3B isoform 6 (UniProt Q502W6) -0.069
TMEM164 (UniProt Q5U3C3) -0.036
TXN2 (UniProt Q99757) 0.021
WDR37 isoform 2 (UniProt Q9Y2I8) -0.06
UBA52 (UniProt P62987) 0.091
U2AF1L5 (UniProt P0DN76) -0.032
TRIM44 (UniProt Q96DX7) 0.018
USP15 (UniProt Q9Y4E8) -0.034
UTP3 (UniProt Q9NQZ2) 0.072
TTC33 (UniProt Q6PID6) 0.058
WDR75 (UniProt Q8IWA0) -0.026
UFD1 isoform 1 (UniProt Q92890) -0.018
TXNL4B (UniProt Q9NX01) -0.065
TMEM189-UBE2V1 (UniProt I3L0A0) 0.022
WARS1 (UniProt G3V277) -0.064
UNC119B (UniProt A6NIH7) 0.08
TSEN2 (UniProt Q8NCE0) -0.022
UCHL5 isoform 3 (UniProt Q9Y5K5) -0.222
TMEM184C (UniProt Q9NVA4) -0.037
TMEM106B (UniProt Q9NUM4) 0.029
UBIAD1 (UniProt Q9Y5Z9) -0.009
UBE4A isoform 2 (UniProt Q14139) -0.125
UCHL5 (UniProt Q9Y5K5) -0.051
VPS33B (UniProt Q9H267) -0.041
VPS33A (UniProt Q96AX1) -0.021
VPS18 (UniProt Q9P253) -0.029
VKORC1 (UniProt Q9BQB6) 0.024
TNFRSF8 (UniProt P28908) 0.046
TXNRD1 (UniProt Q16881) -0.035
WDCP (UniProt Q9H6R7) -0.038
TSC2 (UniProt P49815) 0.028
TNPO3 (UniProt Q9Y5L0) -0.02
UBE3B (UniProt Q7Z3V4) -0.019
TMEM179B (UniProt Q7Z7N9) -0.05
